Drawing on PubChem BioAssay AID2278 (National Center for Advancing Translational Sciences (NCATS), 2010), this text covers outcome for two compounds.

Structures are written as SMILES. Records with an inconclusive call do not appear. Calls of active or inactive are those of the source. The call rests on the fitted dose curve; in most records, active means well fitted curve in the direction sought with a large enough effect; inconclusive means small, poorly fitted or top-dose-only effect, or another doubt; inactive means no such curve, though single readings can be large or run the other way.

This assay addresses Group 10 secretory phospholipase A2 (Mus musculus) (UniProt Q9QXX3). As to the kind of experiment: Secondary Assay for Inhibitors of Ubiquitin-specific Protease USP2a: PLA2 Counterscreen. An excerpt: NIH Molecular Libraries Screening Centers Network [MLSCN] NIH Chemical Genomics Center [NCGC] MLSCN Grant: XO1-MH079852-01 PI Name: Nicholson, Ben. Progenra Inc, Malvern, PA NCGC Assay Overview: Homeostasis of cellular proteins is maintained through a combination of synthesis and degradation. The pathway that accounts for the majority of protein degradation is the ubiquitin-proteasomal pathway. Ubiquitin (Ub) is highly conserved in all cells and the generation of a multi-Ub chain typically targets proteins for degradation by the proteasome. However, ubiquitination is highly reversible and dynamic. Deubiquitination, the reverse process, is catalyzed through the action of enzymes referred to as isopeptidases or deubiquitinating enzymes (DUBs). […]
NCGC Assay Protocol Summary: The assay buffer, prepared fresh at the day of the assay, contains 20mM Tris-HCl pH 8.0, 2mM CaCl2, 2mM beta-mercaptoethanol, 0.1% DMSO. […] Plates were read immediately on an Envision (Perkin Elmer) plate reader using wavelengths of Ex 460nm /Em 535nm. Then, the assay plates were incubated for 2.5 hours and read again on the Envision using the same settings. […] Concentration-response curves were fitted to the normalized data and the concentration-response curves were then classified based on curve quality (r2), response magnitude and degree of measured activity. The time zero reading was used to flag fluorescence artifacts. […]

Sequence of Group 10 secretory phospholipase A2 (Mus musculus) (Q9QXX3 whole entry, looked up): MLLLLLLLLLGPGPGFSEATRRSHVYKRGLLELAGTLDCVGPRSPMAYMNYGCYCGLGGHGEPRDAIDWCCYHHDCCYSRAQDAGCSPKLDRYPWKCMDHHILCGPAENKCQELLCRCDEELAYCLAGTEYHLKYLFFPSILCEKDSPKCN

On to `CC1=NCCc2c1[nH]c1cc(O)ccc21`, for which the compound was called inactive.

`Cc1ccc2scc(N3CCN(C)CC3)c(=O)c2c1`: the outcome was inactive.
